Measured values: PubChem BioAssay (NCI)
This is part of a sample that, as a whole, favours compounds with a hit. Of some 83,000 tested, about 20% had one in any assay.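 Results are percent growth after 48 hours of single-concentration exposure. 100 means growth as in untreated cells, lower positive values show inhibition; negative values down to -100 show cell death.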 The source made the active and inactive calls. Rule for the calls: active = growth percent below 10; inactive = the rest.

What was measured:
Assay in all cases: NCI-60 one-dose screen, 48 h (100 = growth as untreated, 0 = no growth, -100 = all killed)
NCI-H23 lung = conditions: 10 µM unless noted
NCI-H226 lung = conditions: 10 µM unless noted
NCI-H322M lung = conditions: 10 µM unless noted
NCI-H460 lung = conditions: 10 µM unless noted
HOP-92 NSCLC = conditions: 10 µM
NCI-H522 lung = conditions: 10 µM
A549/ATCC NSCLC = conditions: 10 µM unless noted
786-0 renal = conditions: 10 µM unless noted
COLO 205 colon = conditions: 10 µM unless noted

Measured: growth

COc1cc(CNC(=O)CCCC/C=C/C(C)C)ccc1OCc1nnc(Nc2ccccc2F)o1
inactive: NCI-H23 lung 63.8% | NCI-H226 lung 64.5% | NCI-H322M lung 86.1% | NCI-H460 lung 80.3% | HOP-92 NSCLC 56.4% | NCI-H522 lung 60.3% | A549/ATCC NSCLC 105% | 786-0 renal 12% | COLO 205 colon 104%

O=C(N/N=C/c1cc(Cl)ccc1O)C(=O)N/N=C/c1cc(Cl)ccc1O
inactive: NCI-H23 lung 80% | NCI-H226 lung 74.9% | NCI-H322M lung 61.6% | NCI-H460 lung 34.8% | HOP-92 NSCLC 51.9% | NCI-H522 lung 62.7% | A549/ATCC NSCLC 52.6% | 786-0 renal 65.2% | COLO 205 colon 75.2%

CCCC(C)c1cc(Cc2cc(Cl)cc(Cl)c2O)c(O)c(Cc2cc(Cl)cc(Cl)c2O)c1 (stereo not drawn)
active: NCI-H23 lung -6.96% | NCI-H226 lung -4.21% | NCI-H322M lung 9.16% | NCI-H460 lung 3.71% | HOP-92 NSCLC -19.2% | NCI-H522 lung 4.06% | 786-0 renal 6.89%
inactive: A549/ATCC NSCLC 15% | COLO 205 colon 23.9%

CCC(C)C1NC(=O)C(CCCCN)NC(=O)C(CCCCN)NC(=O)C(CC(C)C)NC(=O)C(CCCCN)NC(=O)C(C(C)CC)NC(=O)C(C(C)C)NC(=O)C(C(C)CC)NC(=O)C(CCCCN)NC(=O)C(CCCCN)NC(=O)C(C)NC(=O)C(CCCCN)NC(=O)C(CC(C)C)NC1=O (stereo not drawn)
active: HOP-92 NSCLC -9.52% | NCI-H522 lung 9.29% | COLO 205 colon -59.4%
inactive: NCI-H23 lung 16.6% | NCI-H226 lung 46.8% | NCI-H322M lung 82% | NCI-H460 lung 14.8% | A549/ATCC NSCLC 20.2% | 786-0 renal 20.8%

CCc1ccc(C(=Nc2ccc(N(C)C(=O)CN3CCN(C)CC3)cc2)c2c(O)[nH]c3ccc(C(=O)OC)cc23)cc1
active: NCI-H23 lung -60.5% | NCI-H226 lung -26.2% | NCI-H322M lung -39.7% | NCI-H460 lung -74.5% | HOP-92 NSCLC -70.7% | NCI-H522 lung -64.1% | A549/ATCC NSCLC -29.3% | 786-0 renal -93.3% | COLO 205 colon -69.4%

CCOC(=O)NNc1[nH]c(-c2ccc(OC)cc2)cc1C#N
inactive: NCI-H23 lung 88.9% | NCI-H226 lung 101% | NCI-H322M lung 79.4% | NCI-H460 lung 99.1% | HOP-92 NSCLC 76.4% | NCI-H522 lung 76% | A549/ATCC NSCLC 100% | 786-0 renal 94.8% | COLO 205 colon 14.5%

CC(=O)Nc1ccc(C(=O)/C=C/c2ccc(N(C)C)cc2)cc1
inactive: NCI-H23 lung 93.9% | NCI-H226 lung 96.9% | NCI-H322M lung 106% | NCI-H460 lung 97.6% | HOP-92 NSCLC 101% | NCI-H522 lung 76.6% | A549/ATCC NSCLC 93.9% | 786-0 renal 96.7% | COLO 205 colon 106%

CCCCCCCCCCCCCCCC[n+]1cccc(C#N)c1
inactive: NCI-H23 lung 76.8% | NCI-H226 lung 80.2% | NCI-H322M lung 82.8% | NCI-H460 lung 71.6% | HOP-92 NSCLC 48.7% | NCI-H522 lung 54.7% | A549/ATCC NSCLC 87.7% | 786-0 renal 70.3% | COLO 205 colon 31.9%

COc1ccc(/C=C(/C(=O)N2CCN(c3ccc(C)cc3)CC2)c2cc(OC)c(OC)c(OC)c2)cc1N
inactive: NCI-H23 lung 38.1% | NCI-H226 lung 98.3% | NCI-H322M lung 43.7% | HOP-92 NSCLC 17.6% | A549/ATCC NSCLC 23.1% | 786-0 renal 18.5%
active: NCI-H460 lung 5.51% | NCI-H522 lung -12.8% | COLO 205 colon -43.9%

COC(=O)c1ccc2[nH]c(O)c(C(=Nc3ccc(N(C)C(=O)CN4CCN(C)CC4)cc3)c3cccc(OC)c3)c2c1
inactive: NCI-H226 lung 32.4% | NCI-H322M lung 21.8% | HOP-92 NSCLC 48.3% | NCI-H522 lung 12.1% | 786-0 renal 10.4%
active: NCI-H23 lung 7.62% | NCI-H460 lung 7.31% | A549/ATCC NSCLC 9.85% | COLO 205 colon -55.8%

C#CCCCCCCC[C@@H]1OC(=O)[C@H]([C@@H](C)CC)NC(=O)[C@@H]([C@@H](C)CC)NC(=O)CC(=O)[C@@H]1C
inactive: NCI-H23 lung 99.2% | NCI-H226 lung 86.1% | NCI-H322M lung 96.9% | NCI-H460 lung 102% | HOP-92 NSCLC 77.3% | NCI-H522 lung 90.7% | A549/ATCC NSCLC 107% | 786-0 renal 109% | COLO 205 colon 119%

CCCCCCCCc1ccc(OCCOCC[N+](C)(C)CC)cc1 (tested in a mixture with another compound)
active: HOP-92 NSCLC 6.23% | NCI-H522 lung 3.68% | COLO 205 colon -42.1%
inactive: NCI-H23 lung 26.8% | NCI-H226 lung 56.5% | NCI-H322M lung 94% | NCI-H460 lung 39.9% | A549/ATCC NSCLC 69.5% | 786-0 renal 87.8%

CCCCCCCCc1ccc(CCC(N)(CO)CO)cc1
active: NCI-H322M lung 3.56% | NCI-H460 lung 0.54% | HOP-92 NSCLC -5.83% | NCI-H522 lung -51.7% | A549/ATCC NSCLC 0.665% | 786-0 renal -44.2% | COLO 205 colon -87.5%
inactive: NCI-H23 lung 68.9% | NCI-H226 lung 94.3%

CC(=O)Nc1nc(C)c(C(=O)N/N=C/c2cccs2)s1
inactive: NCI-H23 lung 103% | NCI-H226 lung 86.9% | NCI-H322M lung 111% | NCI-H460 lung 102% | HOP-92 NSCLC 42.6% | NCI-H522 lung 94.8% | A549/ATCC NSCLC 101% | 786-0 renal 94.3% | COLO 205 colon 101%

COc1cc(NC(=O)CSc2nc3ccc(Cl)cc3c(=O)n2-c2ccc(F)cc2)cc(OC)c1OC
inactive: NCI-H23 lung 85.2% | NCI-H226 lung 83.2% | NCI-H322M lung 86.9% | NCI-H460 lung 91.3% | HOP-92 NSCLC 36% | NCI-H522 lung 79.5% | A549/ATCC NSCLC 83.8% | 786-0 renal 75.2% | COLO 205 colon 107%

COc1ccc(/C=C(/C(=O)N2CCCCC2)c2cc(OC)c(OC)c(OC)c2)cc1
active: NCI-H522 lung -24.2% | COLO 205 colon -14.6%
inactive: NCI-H23 lung 36.3% | NCI-H226 lung 94.8% | NCI-H322M lung 45.2% | NCI-H460 lung 11.6% | HOP-92 NSCLC 45.5% | A549/ATCC NSCLC 34.9% | 786-0 renal 23.5%

CC1C(=O)CCCC1=O
inactive: NCI-H23 lung 113% | NCI-H226 lung 121% | NCI-H322M lung 99.4% | NCI-H460 lung 120% | HOP-92 NSCLC 106% | NCI-H522 lung 90.9% | A549/ATCC NSCLC 102% | 786-0 renal 103% | COLO 205 colon 114%

COc1cc(OC)c2c(=O)cc(-c3ccccc3)oc2c1
inactive: NCI-H23 lung 106% | NCI-H226 lung 101% | NCI-H322M lung 93.2% | NCI-H460 lung 104% | HOP-92 NSCLC 54.9% | NCI-H522 lung 82.8% | A549/ATCC NSCLC 96.7% | 786-0 renal 49% | COLO 205 colon 117%

c1ccc(Nc2ncc3c(n2)-c2cccn2CC3)cc1
inactive: NCI-H23 lung 98.7% | NCI-H226 lung 59.2% | NCI-H322M lung 86.9% | NCI-H460 lung 95.9% | HOP-92 NSCLC 77.4% | NCI-H522 lung 85.8% | A549/ATCC NSCLC 113% | 786-0 renal 98.7% | COLO 205 colon 112%

CCOC(=O)NC1=NCC(C)(C)S1
inactive: NCI-H23 lung 102% | NCI-H226 lung 97.2% | NCI-H322M lung 101% | NCI-H460 lung 101% | HOP-92 NSCLC 111% | NCI-H522 lung 87.3% | A549/ATCC NSCLC 100% | 786-0 renal 104% | COLO 205 colon 117%

COc1cccc2c1n([O-])c1cccc(OC)c1[n+]2=O
inactive: NCI-H23 lung 58.8% | NCI-H226 lung 97.8% | NCI-H322M lung 107% | NCI-H460 lung 47.8% | HOP-92 NSCLC 94.3% | NCI-H522 lung 53.5% | A549/ATCC NSCLC 70.6% | 786-0 renal 84.2% | COLO 205 colon 97.6%

COc1cccc(Cn2cc3c(c2)-c2oncc2CC3)c1
inactive: NCI-H23 lung 16.3% | NCI-H226 lung 13.8% | NCI-H322M lung 19.2% | HOP-92 NSCLC 97.1% | NCI-H522 lung 29.5% | A549/ATCC NSCLC 28.3% | 786-0 renal 30.2%
active: NCI-H460 lung 1.35% | COLO 205 colon 9.83%

NC(N)=Nc1ccc(/C=C2\C=Cc3ccccc32)cc1
active: HOP-92 NSCLC 9.95% | COLO 205 colon -77.9%
inactive: NCI-H23 lung 69.9% | NCI-H226 lung 74.6% | NCI-H322M lung 70.5% | NCI-H460 lung 63.5% | NCI-H522 lung 42.7% | A549/ATCC NSCLC 78.6% | 786-0 renal 67.3%

COc1ccc(Cn2cc3c(c2-c2ccccc2)CCc2cnoc2-3)cc1OC
active: NCI-H460 lung 7.98% | COLO 205 colon 8.16%
inactive: NCI-H23 lung 26.3% | NCI-H226 lung 57.3% | NCI-H322M lung 44.8% | HOP-92 NSCLC 61.1% | NCI-H522 lung 35.1% | A549/ATCC NSCLC 41.3% | 786-0 renal 39.7%

O=S(=O)(O)c1ccc2c(c1)Sc1cc(S(=O)(=O)O)ccc1O2
inactive: NCI-H23 lung 109% | NCI-H226 lung 118% | NCI-H322M lung 118% | NCI-H460 lung 118% | HOP-92 NSCLC 98.5% | NCI-H522 lung 107% | A549/ATCC NSCLC 99.5% | 786-0 renal 108% | COLO 205 colon 111%

CC1(C)C(O)NC(Cl)=C(C#N)C1(C#N)C#N (stereo not drawn)
inactive: NCI-H23 lung 92.2% | NCI-H226 lung 135% | NCI-H322M lung 130% | NCI-H460 lung 113% | HOP-92 NSCLC 141% | NCI-H522 lung 91.5% | A549/ATCC NSCLC 103% | 786-0 renal 95.6% | COLO 205 colon 118%

CC(=O)/C(=C/c1ccc(-c2ccccc2)cc1)C(=O)c1ccccc1
inactive: NCI-H23 lung 91.6% | NCI-H226 lung 83.1% | NCI-H322M lung 100% | NCI-H460 lung 99.8% | HOP-92 NSCLC 89.9% | NCI-H522 lung 61.7% | A549/ATCC NSCLC 76.4% | 786-0 renal 92% | COLO 205 colon 93.6%
